Bioassay records from PubChem BioAssay.
Rows were chosen to be rich in hits. Some 0.81% of all compounds tested hit in one or more screens of this group.
BCLXL inh: inhibitors of human Bcl-xL, primary screen, biochemical, fluorescence polarization, HTS; Bcl-2-like protein 1 (Homo sapiens), Q07817; GST-Bcl-xL / FITC-Bim BH3 peptide fluorescence polarization; inhibition, % at 10.9 µM; 0.7% of 320,000 active;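 active = inhibition above the mean of all tested compounds plus 3 SD, cutoff set per campaign, cut at about 30% in these data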;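 also: 0% = DMSO wells and 100% = unlabeled Bim-BH3 peptide competitor; inhibitors lower millipolarization by displacing the labeled peptide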
Target sequence (Q07817 whole entry, looked up): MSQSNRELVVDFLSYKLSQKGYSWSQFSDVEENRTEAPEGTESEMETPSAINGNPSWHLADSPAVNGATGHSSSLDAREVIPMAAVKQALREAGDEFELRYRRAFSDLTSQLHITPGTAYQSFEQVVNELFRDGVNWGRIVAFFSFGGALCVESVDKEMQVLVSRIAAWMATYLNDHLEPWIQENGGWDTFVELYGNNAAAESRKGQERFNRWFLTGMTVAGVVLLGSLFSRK
Bcl-2 Bim block: inhibitors of Bim-Bcl-2 binding, primary screen, biochemical, multiplexed, human Bcl-2 family | Apoptosis regulator Bcl-2 (Homo sapiens), P10415 | inhibition, % at 10 µM | Bead-based flow cytometry, Bim peptide-Bcl-2 binding | 0.06% of 190,000 active; in the data active = inhibition above about 40%;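 also: 0% = no compound wells with probe peptide and 100% = reference peptide inhibitor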
Bim-Bcl-XL: inhibitors of Bim-Bcl-XL binding, primary screen, biochemical, multiplexed, bead flow cytometry, human Bcl-XL; 0.04% of 190,000 active; Bim peptide-Bcl-XL binding, fluorescence; inhibition, % at 10 µM; AID 1007, 2008
Bim-Bcl-B: inhibitors of Bim-Bcl-B binding, primary screen, biochemical, multiplexed, human Bcl-2 family | Bcl-2-like protein 10 (Homo sapiens), Q9HD36 | bead-based flow cytometry, Bim peptide-Bcl-B binding | inhibition, % at 10 µM | 0.073% of 190,000 active | AID 951, 2007;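 also: 0% = tracer peptide without compound and 100% = reference inhibitor peptide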
Target sequence (Q9HD36 whole entry, looked up): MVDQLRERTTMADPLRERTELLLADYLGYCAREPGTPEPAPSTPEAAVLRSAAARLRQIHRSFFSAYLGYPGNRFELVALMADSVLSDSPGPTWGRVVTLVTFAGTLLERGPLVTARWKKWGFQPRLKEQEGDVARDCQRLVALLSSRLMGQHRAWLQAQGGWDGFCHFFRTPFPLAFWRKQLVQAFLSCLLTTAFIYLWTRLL
Bim-Bcl-W: inhibitors of Bim binding to Bcl-W, primary screen, biochemical, multiplexed, bead-based flow cytometry; Bcl-2-like protein 2 (Homo sapiens), Q92843; Bim peptide-Bcl-W binding; inhibition, % at 10 µM; 0.02% of 190,000 active;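 also: 0% = bound tracer without compound and 100% = peptide blocker; higher means less fluorescent Bim peptide bound to Bcl-W beads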
Bim-Bfl-1: inhibitors of Bim binding to Bfl-1, primary screen, biochemical, multiplexed, bead-based flow cytometry; Bcl-2-related protein A1 (Homo sapiens), Q16548; Bim-Bfl-1 binding inhibition; inhibition, % at 10 µM; 0.12% of 190,000 active;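 also: 0% = wells without compound plus tracer and 100% = blocker peptide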
The depositor's hits bear a star; . = no result shown. Rule as the data show it, unless noted: active = inhibition above about 40%.

SMILES	BCLXL inh	Bcl-2 Bim block	Bim-Bcl-XL	Bim-Bcl-B	Bim-Bcl-W	Bim-Bfl-1
N#Cc1c(SCC(=O)Nc2nc3ccccc3s2)sc2c(O)cc(=O)[nH]c12	31*	.	.	.	.	.
N#C/C(=C\c1ccc[nH]1)C(=O)Nc1ccccc1Cl	52*	.	.	.	.	.
OC(C#Cc1ccccn1)c1cccs1 (configuration not stated)	42*	-9	-7	-8	-2	-12
Cc1ccc(C)n1-c1cc([N+](=O)[O-])ccc1-n1ccnc1	3	.	.	.	.	.
CCC(CC)=N/N=C/c1c(O)n(CC)c2cc(C3=NNC(=O)CC3)ccc12	-1	-1	9	0	1	17
CC(C)CN1CCN=C1Nc1ccccc1	6	.	.	.	.	.
CCn1c(COC(=O)CNC(=O)c2ccccc2F)nc2cc(S(=O)(=O)N(C)C)ccc21	1	.	.	.	.	.
CN1C(=O)N(C)c2ccc(C=O)c3cccc1c23	72*	7	11	14	9	6
CC(C)Nc1nc2ccccc2c(=O)[nH]1	6	-7	0	-5	0	-6
COCCNC(=O)CCN1N=C(c2ccccc2)CCC1=O	2	.	.	.	.	.
CC(C)OC(=O)C1=C2SCC(=O)N2C(N)=C(C#N)C1	37*	0	-2	-1	-1	6
O=C(NCCCN1CCOCC1)c1cc(Cl)ccc1Cl	6	.	.	.	.	.
Cc1c(Cl)cnc(NC(=O)COC(=O)c2ccncc2)c1Cl	34*	.	.	.	.	.
C/C(=N\NC(=O)c1ccccc1F)c1cccc(NC(=O)c2ccc(C)cc2)c1	3	.	.	.	.	.
CCOC(=O)C1C(c2ccc3c(c2)OCO3)NC(=O)NC1(O)C(F)(F)F (configuration not stated)	60*	0	-3	0	0	1
CCOc1ccc(C2C(C(=O)/C=C/c3ccco3)=C(O)C(=O)N2CCN2CCOCC2)cc1OC (configuration not stated)	34*	2	-1	-3	2	1
N#Cc1ccc(C(=O)NNC(=O)c2ccncc2)cc1	6	.	.	.	.	.
CCN(CC)c1ccc(/C=C/c2cc(-c3ccccc3)c3ccccc3n2)cc1	30*	.	.	.	.	.
COc1ccc(C2C=C(c3ccc(Br)s3)Nc3ncnn32)cc1OC (configuration not stated)	189*	0	0	1	0	0
CC(C)CCC(CCNCc1ccccn1)c1ccc(Cl)cc1 (configuration not stated)	0	.	.	.	.	.
CC(C)C(c1nnnn1C(C)(C)C)N1CCC(Cc2ccccc2)CC1 (configuration not stated)	5	-4	-3	-10	-4	-1
COC(=O)c1ccc(/C=N\NC(=O)CC(=O)NCCc2ccccc2)cc1	0	0	-3	-4	-2	-6
CCOc1ncccc1C(=O)OCc1csc(CC(=O)Nc2ccccc2C)n1	1	.	.	.	.	.
Clc1ccc(SCCOCCN2CCCCCC2)cc1	3	.	.	.	.	.
CCC1(C(=O)OC)NC(c2ccccc2OC)C2C(=O)N(C)C(=O)C21 (configuration not stated)	58*	5	1	5	4	6
SMILES	BCLXL inh	Bcl-2 Bim block	Bim-Bcl-XL	Bim-Bcl-B	Bim-Bcl-W	Bim-Bfl-1
Cc1ccc(/C=N/n2cnc3sc(-c4ccccc4)cc3c2=O)o1	124*	1	-1	1	3	2
CC(C)Cc1nn2c(=O)cc(COc3ccc(NC(=O)c4ccco4)cc3)nc2s1	1	.	.	.	.	.
N#Cc1c(SCC(=O)Nc2nc3ccc(Br)cc3s2)sc2c(O)cc(=O)[nH]c12	19	.	.	.	.	.
Cc1ccc(C(=O)NCC(=O)O)o1	2	0	-2	-1	-2	-5
Cc1cc(NC(=O)CCCC(=O)NCc2ccccc2)no1	7	51*	1	43*	0	27
O=C(Nc1ccc(F)c(F)c1)C1CCN(S(=O)(=O)c2cccc3nonc23)CC1	2	.	.	.	.	.
O=C(CNS(=O)(=O)c1ccc(Br)s1)NCc1ccccc1	3	.	.	.	.	.
C=C(C)c1cccc(C(C)(C)NC(=O)Nc2ccc(C)cn2)c1	0	11	11	7	6	13
c1cc(CNc2ccc3c(c2)OCO3)ccn1	86*	-4	0	-1	2	1
N#CC1=C(N)Oc2cc(O)c(Cl)cc2C1c1ccccc1F (configuration not stated)	78*	.	.	.	.	.
CC(=O)NC1=C(NC2CCS(=O)(=O)C2)C(=O)c2ccccc2C1=O (configuration not stated)	15	6	2	6	14	41*
Oc1ccc(/C=N/N2CCCCC2)c(O)c1O	38*	.	.	.	.	.
CC(/C=C/C(=O)c1ccc(C)cc1)=C\c1ccccc1	3	33	48*	23	27	47*
N#C/C(=C\c1ccccc1Cl)C(=O)Nc1ccccn1	7	.	.	.	.	.
Cc1c(C=O)c2ccccn2c1C(=O)c1cccs1	88*	0	1	-3	-1	0
CCOc1ccccc1N1CCN(C(=O)NCc2ccc(Cl)cc2)CC1	-1	.	.	.	.	.
O=C1NC(=S)S/C1=C\c1ccc(SCc2ccco2)o1	66*	11	-6	-8	7	20
COC(=O)c1cc2n3ccccc3c(C)c(-c3ccccc3)c-2c1C(=O)OC	110*	-4	-2	-6	0	-3
C=CCn1c(=O)/c(=C/c2cc(OC)c(OC)c(OC)c2)s/c1=C(/C#N)c1nc2ccccc2n1C	112*	-4	0	-14	3	-16
O=C(O)c1ccc2c(c1)C(=O)/C(=C\c1ccco1)C2=O	41*	1	0	1	1	0
COC(=O)CCCn1nc(NC(=O)c2ccco2)cc1C	4	.	.	.	.	.
CCCCOc1ccc(N2CC(C(=O)NCc3ccco3)CC2=O)cc1 (configuration not stated)	4	.	.	.	.	.
COc1ccc(C(=O)N2CCN(C(=O)Cc3ccccc3)CC2)cc1	4	-8	-6	-5	-4	0
CC1CCCCC1NC(=O)c1ccc(S(=O)(=O)NCC2CCCO2)cc1 (configuration not stated)	0	1	0	-1	0	-7
Cc1c(NC(=O)C(C)OC(=O)c2cc(-c3cccc4ccccc34)nc3ccccc23)c(=O)n(-c2ccccc2)n1C (configuration not stated)	75*	-6	-8	-5	0	-14
